Shiga toxin inh = A qHTS for Small Molecule Inhibitors of Shiga Toxin | Vero cells, Shiga toxin protein synthesis inhibition reporter | inhibition, % at 38.7 µM | actives 9.2% (n = 290,000) | AID 2315, 2010; in the data active = inhibition mostly above about 28%, no sharp cut-off; inactive = mostly below about 43%; note: 0% is about no effect
LmPK inh = qHTS Assay for Inhibitors of Leishmania Mexicana Pyruvate Kinase (LmPK). purified LmPK, Kinase-Glo ATP luminescence, 1 h. Potency, µM (doses to about 57.5 µM), without a hit: at the highest dose activity change, negative = inhibition, actives largely listed as inhibitors. actives 0.37% (n = 290,000). AID 1721, 2009; note: potency is the fitted concentration of half-maximal effect; % is set by controls: 0 for no effect and ±100 for the full control effect
Target sequence (Q27686 whole entry, looked up): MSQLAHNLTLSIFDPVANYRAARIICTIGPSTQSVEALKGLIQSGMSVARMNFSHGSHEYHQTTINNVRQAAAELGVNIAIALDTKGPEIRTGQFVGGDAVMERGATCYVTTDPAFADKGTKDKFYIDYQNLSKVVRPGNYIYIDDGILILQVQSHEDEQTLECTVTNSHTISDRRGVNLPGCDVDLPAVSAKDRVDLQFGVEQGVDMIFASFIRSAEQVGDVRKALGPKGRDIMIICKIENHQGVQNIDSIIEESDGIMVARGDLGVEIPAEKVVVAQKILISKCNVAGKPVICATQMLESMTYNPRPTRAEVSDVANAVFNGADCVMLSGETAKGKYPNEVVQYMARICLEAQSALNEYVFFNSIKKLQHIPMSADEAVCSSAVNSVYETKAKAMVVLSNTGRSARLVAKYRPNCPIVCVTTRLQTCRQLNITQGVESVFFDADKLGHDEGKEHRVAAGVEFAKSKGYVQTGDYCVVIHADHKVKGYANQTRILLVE
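In 50 mM imidazole pH 7.2 with 7 mM MgCl2, LmPK (0.1 nM) turned over PEP (0.5 mM) and ADP (0.1 mM) for 1 h at room temperature. Luciferase read-out of ATP.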
Pf growth 48h = Primary qHTS for delayed death inhibitors of the malarial parasite plastid, 48 hour incubation | P. falciparum luciferase growth in erythrocytes, 48 h | Potency, µM (doses to about 28.7 µM), for inactives: at the highest dose activity change, negative = inhibition, usual class: inhibitors | actives 5.9% (n = 310,000) | AID 504832, 2011; note: potency is the fitted concentration of half-maximal effect; % is set by controls: 0 for no effect and ±100 for the full control effect
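Luciferase-expressing parasites in RBCs, 2% Hct / 0.1% parasitemia final; RPMI 1640 + 0.5% Albumax; 37 C, 5% CO2, one generation; luminescence read-out, lower signal = inhibition.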
Pf growth 96h = Primary qHTS for delayed death inhibitors of the malarial parasite plastid, 96 hour incubation; P. falciparum luciferase reporter growth, 96 h; Potency, µM (series often up to 28.7 µM), for the others: at the highest dose activity change, negative = inhibition, most hits filed as inhibitors; actives 6.9% (n = 320,000); note: potency is the fitted concentration of half-maximal effect; % is set by controls: 0 for no effect and ±100 for the full control effect
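Two parasite generations (96 h, 37 C, 5% CO2) of compound exposure in infected erythrocytes (0.05% parasitemia, 2% hematocrit). Luciferase-reporter P. falciparum; decreased luminescence indicates inhibited growth, aimed at apicoplast-acting delayed death.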
Cycloheximide cs = Cycloheximide Counterscreen for Small Molecule Inhibitors of Shiga Toxin; cell reporter, cycloheximide protein synthesis inhibition counterscreen; actives 12% (n = 300,000); AID 2314, 2010; max response, %; in the data active = max response mostly above about 13%, no sharp cut-off; inactive = mostly below about 14%; note: read at 38.3 µM for the half of the compounds with a filed dose; 0% is about no effect
Active calls of the source: *; [ ] = dose if it differs, or a comment. Compounds with a hit are over-represented: about 22% of the library has one in this group of screens. Unless noted, calls come from the whole dose curve; as a rule, active = well fitted inhibition curve with a large enough effect; inconclusive = small, poorly fitted or top-dose-only effect, or another doubt; inactive = no such curve, though single readings can be large or run the other way.

What do the screens show for `COC(=O)C1=NNC2(c3ccc(Cl)cc3)C(=O)N(c3ccccc3)C(=O)C12` (stereo not drawn)?
Shiga toxin inh: -12; LmPK inh: 1%; Pf growth 48h: 5%; Pf growth 96h: inactive; Cycloheximide cs: -3

Results for C#CCOCCOCCOCCNc1nc(N2CCN(C(=O)Cn3cc(CCO)nn3)CC2)nc(N2CCN(C(=O)[C@H]([C@@H](C)O)n3cc(CCCCN)nn3)CC2)n1 ?
Shiga toxin inh: -17; LmPK inh: -6%; Pf growth 48h: 17%; Pf growth 96h: -7%; Cycloheximide cs: -4

Results for COC(=O)C1=NN(C(=O)c2cccc(Br)c2)C(O)(c2ccc(Cl)cc2)C1 (stereo not drawn) ?
Shiga toxin inh: -9; LmPK inh: 11%; Pf growth 48h: 17%; Pf growth 96h: -15%; Cycloheximide cs: -1

Results for Cc1ccc(COC(=O)NCc2cccnc2)cc1 ?
Shiga toxin inh: -2; LmPK inh: 0%; Pf growth 48h: 13%; Pf growth 96h: inconclusive; Cycloheximide cs: -2

Results for COC(=O)c1cc(C(=O)Nc2ccc(C)cn2)cc([N+](=O)[O-])c1 ?
Shiga toxin inh: -5; LmPK inh: -1%; Pf growth 48h: 18%; Pf growth 96h: 12µM*; Cycloheximide cs: -1

What do the screens show for `COC(=O)c1ccccc1S(=O)(=O)N1CCc2nc(COc3ccccc3)c3c(c2C1)CO[C@@H](C)C3`?
LmPK inh: -6%[11.5 µM]

Results for Cc1c(/C=N/Nc2nc3ccccc3[nH]2)c2ccccc2n1C ?
Shiga toxin inh: 76*; LmPK inh: 3%; Pf growth 48h: 0.52µM*; Pf growth 96h: 0.47µM*; Cycloheximide cs: 24*

What do the screens show for `CNc1oc(-c2ccccc2Cl)nc1C#N`?
Shiga toxin inh: 48; LmPK inh: 1%; Pf growth 48h: 36%; Pf growth 96h: 53%; Cycloheximide cs: 17*

What do the screens show for `C/C(=N\NC(=O)c1ccoc1C)c1ccc(Br)s1`?
Shiga toxin inh: 80*; LmPK inh: -15%; Pf growth 48h: 36%; Pf growth 96h: -9%; Cycloheximide cs: 57*

How did Cc1cccc(-n2ncc3c2CCCC3NC(=O)C2=CC(=O)CC(C)(C)O2)c1C (stereo not drawn) do in these assays?
Shiga toxin inh: 1; LmPK inh: -3%; Pf growth 48h: -30%; Pf growth 96h: -29%; Cycloheximide cs: 3

How did COc1cccc(C(=O)Nc2nnc(-c3cccs3)o2)c1 do in these assays?
Shiga toxin inh: 93; LmPK inh: 3%; Pf growth 96h: -72%; Cycloheximide cs: 33*

What do the screens show for `COc1ccc(C(=O)c2ccc(N3CCN(C(=O)c4ccc(F)cc4)CC3)c(F)c2)cc1Br`?
Shiga toxin inh: -9; LmPK inh: 9%; Pf growth 96h: -26%; Cycloheximide cs: -4

How did Cc1ccc(CNS(=O)(=O)c2ccc(-n3cnnn3)c(C)c2)cc1 do in these assays?
Shiga toxin inh: 19; LmPK inh: 1%; Pf growth 48h: -2%; Pf growth 96h: inconclusive; Cycloheximide cs: -10

Results for O=C1N/C(=N\N=C\c2cccs2)SC1Cc1cccc(Cl)c1 (stereo not drawn) ?
Shiga toxin inh: 20; LmPK inh: 10%; Pf growth 48h: 13µM*; Pf growth 96h: 8%; Cycloheximide cs: -2

How did CCCCC(c1nnnn1Cc1ccco1)N1CCN(c2nc3ccccc3s2)CC1 (stereo not drawn) do in these assays?
Shiga toxin inh: 62*; LmPK inh: 1%; Pf growth 48h: 9.3µM*; Cycloheximide cs: 23*

How did Cc1c(NC(=O)c2cccc(NC(=O)COc3ccc(C#N)cc3)c2)c(=O)n(-c2ccccc2)n1C do in these assays?
Pf growth 48h: 15%; Pf growth 96h: 68%

Results for COc1ccc(C2Nc3ccccc3C(=O)N2c2ccc(C)cc2)cc1Cn1nnc2ccccc21 (stereo not drawn) ?
Shiga toxin inh: 53*; LmPK inh: 1%; Pf growth 48h: 13µM*; Pf growth 96h: inconclusive; Cycloheximide cs: 51*

What do the screens show for `Cc1ccc2c(c1)C1C=CCC1C(C(=O)O)N2` (stereo not drawn)?
Shiga toxin inh: -14; LmPK inh: -8%; Pf growth 48h: inconclusive; Pf growth 96h: 2.6µM*; Cycloheximide cs: -5

How did O=C(N/N=C/C1CC2C=CC1C2)c1ccccc1O (stereo not drawn) do in these assays?
Shiga toxin inh: 68*; LmPK inh: 0%; Pf growth 48h: -13%; Pf growth 96h: 20%; Cycloheximide cs: 40*

From PubChem
